Source: paper PMC7862700, “An all-to-all approach to the identification of sequence-specific readers for epigenetic DNA modifications on cytosine”

What was measured:
Assay in all cases: DAPPL (digital affinity profiling via proximity ligation, sequencing); 10 mM Tris-HCl pH 7.5, 50 mM NaCl, 1 mM DTT, 4% glycerol, room temperature, 30 min; GST-TFs on glutathione beads, 16-mer random dsDNA library, 0.1% formaldehyde crosslink after washing; high values mean tight binding
[1] = molecular target: T1, FEV (Homo sapiens, UniProt Q99581 1-238); conditions: protein: recombinant; tags: N-terminal GST; dsDNA, one strand shown
T1 sequence: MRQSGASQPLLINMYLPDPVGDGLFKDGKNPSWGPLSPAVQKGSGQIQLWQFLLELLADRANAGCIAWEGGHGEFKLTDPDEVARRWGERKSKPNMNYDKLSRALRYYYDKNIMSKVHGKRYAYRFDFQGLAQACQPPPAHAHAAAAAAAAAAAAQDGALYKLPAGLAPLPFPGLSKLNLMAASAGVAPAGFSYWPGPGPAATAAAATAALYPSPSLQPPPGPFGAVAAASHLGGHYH
Summary of the method: (§1)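 Human transcription factors were made in yeast as GST fusions, captured on glutathione beads and barcoded with DNA. With a tag-only sample included, the pool was incubated with 200 nmole of a random double-stranded 16-mer DNA library in Tris/NaCl/DTT/glycerol buffer at room temperature for 30 min, then crosslinked with 0.1% formaldehyde after washing, ligated by proximity, amplified and sequenced. For binding signal, each hexamer's read frequency for a factor is divided by its frequency for the tag-only sample.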

[2] = molecular target: ETV5 (Homo sapiens, UniProt P41161 1-510); conditions: protein: recombinant; tags: N-terminal GST; dsDNA, one strand shown
Summary of the method: as §1

[3] = molecular target: HSF1 (Homo sapiens, UniProt Q00613 1-529); conditions: protein: recombinant; tags: N-terminal GST; chain copies: 3; dsDNA, one strand shown
Summary of the method: as §1

[4] = molecular target: T2, SPIC (Homo sapiens, UniProt Q8N5J4 1-248); conditions: protein: recombinant; tags: N-terminal GST; dsDNA, one strand shown
T2 sequence: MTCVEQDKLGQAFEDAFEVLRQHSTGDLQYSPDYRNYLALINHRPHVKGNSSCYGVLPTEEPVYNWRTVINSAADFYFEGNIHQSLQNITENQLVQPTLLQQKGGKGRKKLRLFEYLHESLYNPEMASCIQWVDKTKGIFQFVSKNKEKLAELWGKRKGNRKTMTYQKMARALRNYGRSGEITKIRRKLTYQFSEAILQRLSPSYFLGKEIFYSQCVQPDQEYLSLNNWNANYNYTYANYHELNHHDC
Summary of the method: as §1

[5] = molecular target: ELF4 (Homo sapiens, UniProt Q99607 1-663); conditions: protein: recombinant; tags: N-terminal GST; dsDNA, one strand shown
Summary of the method: as §1

[6] = molecular target: T3, ELK4 (Homo sapiens, UniProt P28324-2 1-405); conditions: protein: recombinant; tags: N-terminal GST; dsDNA, one strand shown
T3 sequence: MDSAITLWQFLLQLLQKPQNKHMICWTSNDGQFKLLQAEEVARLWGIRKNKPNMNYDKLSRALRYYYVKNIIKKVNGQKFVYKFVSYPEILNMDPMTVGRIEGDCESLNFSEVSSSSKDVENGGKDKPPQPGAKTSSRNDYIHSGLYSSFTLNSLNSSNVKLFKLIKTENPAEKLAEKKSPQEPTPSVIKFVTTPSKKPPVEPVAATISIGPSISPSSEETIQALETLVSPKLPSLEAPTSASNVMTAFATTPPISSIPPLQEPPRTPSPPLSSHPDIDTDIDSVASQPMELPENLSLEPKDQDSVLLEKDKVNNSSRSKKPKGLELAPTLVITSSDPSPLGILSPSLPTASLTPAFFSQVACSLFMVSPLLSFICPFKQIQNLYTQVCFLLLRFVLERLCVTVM
Summary of the method: as §1

[7] = molecular target: T4, ETV2 (Homo sapiens, UniProt O00321 1-342); conditions: protein: recombinant; tags: N-terminal GST; dsDNA, one strand shown
T4 sequence: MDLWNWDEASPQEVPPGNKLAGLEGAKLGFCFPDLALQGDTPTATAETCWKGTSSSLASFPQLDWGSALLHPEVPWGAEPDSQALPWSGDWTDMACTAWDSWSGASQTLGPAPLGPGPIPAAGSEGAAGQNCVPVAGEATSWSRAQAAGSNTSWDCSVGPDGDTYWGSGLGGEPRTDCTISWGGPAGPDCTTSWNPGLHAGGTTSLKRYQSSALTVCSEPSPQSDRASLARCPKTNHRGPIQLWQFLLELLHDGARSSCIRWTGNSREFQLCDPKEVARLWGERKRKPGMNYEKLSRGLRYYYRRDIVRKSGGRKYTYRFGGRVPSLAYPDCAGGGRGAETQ
Summary of the method: as §1

[8] = molecular target: T5, ELF3 (Homo sapiens, UniProt P78545 1-371); conditions: protein: recombinant; tags: N-terminal GST; dsDNA, one strand shown
T5 sequence: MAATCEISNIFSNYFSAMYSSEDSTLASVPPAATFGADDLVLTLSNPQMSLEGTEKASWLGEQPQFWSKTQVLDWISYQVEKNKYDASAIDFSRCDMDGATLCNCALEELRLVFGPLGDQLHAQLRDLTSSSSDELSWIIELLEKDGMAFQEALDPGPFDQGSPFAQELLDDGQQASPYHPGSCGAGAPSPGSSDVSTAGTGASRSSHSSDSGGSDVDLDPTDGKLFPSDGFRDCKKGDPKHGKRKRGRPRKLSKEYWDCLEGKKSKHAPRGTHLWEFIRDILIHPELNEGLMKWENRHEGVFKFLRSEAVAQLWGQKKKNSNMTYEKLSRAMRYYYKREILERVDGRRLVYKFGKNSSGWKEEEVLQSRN
Summary of the method: as §1

[9] = molecular target: CRX (Homo sapiens, UniProt O43186 1-299); conditions: protein: recombinant; tags: N-terminal GST; dsDNA, one strand shown
Summary of the method: as §1

[10] = molecular target: ETV1 (Homo sapiens, UniProt P50549 1-477); conditions: protein: recombinant; tags: N-terminal GST; dsDNA, one strand shown
Summary of the method: as §1

[11] = molecular target: T6, ERF (Homo sapiens, UniProt P50548 1-548); conditions: protein: recombinant; tags: N-terminal GST; dsDNA, one strand shown
T6 sequence: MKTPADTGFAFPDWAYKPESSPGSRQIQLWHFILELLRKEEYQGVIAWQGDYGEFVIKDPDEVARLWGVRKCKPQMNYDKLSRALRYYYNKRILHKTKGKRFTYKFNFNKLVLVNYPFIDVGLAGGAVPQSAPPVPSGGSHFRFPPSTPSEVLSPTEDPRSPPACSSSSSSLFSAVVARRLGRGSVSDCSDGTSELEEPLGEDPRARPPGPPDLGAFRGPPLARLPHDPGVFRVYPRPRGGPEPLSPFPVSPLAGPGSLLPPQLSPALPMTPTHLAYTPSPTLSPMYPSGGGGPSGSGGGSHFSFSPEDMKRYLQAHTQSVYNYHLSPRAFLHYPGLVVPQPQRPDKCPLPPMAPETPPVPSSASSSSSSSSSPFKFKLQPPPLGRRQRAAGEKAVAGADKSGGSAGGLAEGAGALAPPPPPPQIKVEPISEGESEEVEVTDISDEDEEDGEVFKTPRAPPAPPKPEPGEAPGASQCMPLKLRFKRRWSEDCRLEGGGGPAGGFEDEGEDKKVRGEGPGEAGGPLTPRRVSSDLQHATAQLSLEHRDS
Summary of the method: as §1

[12] = molecular target: T7, ETV3L (Homo sapiens, UniProt Q6ZN32 1-361); conditions: protein: recombinant; tags: N-terminal GST; dsDNA, one strand shown
T7 sequence: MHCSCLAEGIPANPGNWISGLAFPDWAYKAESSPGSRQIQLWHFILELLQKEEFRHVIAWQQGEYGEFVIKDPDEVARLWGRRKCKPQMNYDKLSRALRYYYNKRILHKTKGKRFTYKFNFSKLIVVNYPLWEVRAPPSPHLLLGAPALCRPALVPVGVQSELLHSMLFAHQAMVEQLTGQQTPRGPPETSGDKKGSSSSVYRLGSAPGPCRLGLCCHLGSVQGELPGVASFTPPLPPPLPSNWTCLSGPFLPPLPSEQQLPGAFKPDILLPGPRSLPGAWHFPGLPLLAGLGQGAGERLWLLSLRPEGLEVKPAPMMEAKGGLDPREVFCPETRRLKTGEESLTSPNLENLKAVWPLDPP
Summary of the method: as §1

[13] = molecular target: T8, ETS2 (Homo sapiens, UniProt P15036 1-469); conditions: protein: recombinant; tags: N-terminal GST; dsDNA, one strand shown
T8 sequence: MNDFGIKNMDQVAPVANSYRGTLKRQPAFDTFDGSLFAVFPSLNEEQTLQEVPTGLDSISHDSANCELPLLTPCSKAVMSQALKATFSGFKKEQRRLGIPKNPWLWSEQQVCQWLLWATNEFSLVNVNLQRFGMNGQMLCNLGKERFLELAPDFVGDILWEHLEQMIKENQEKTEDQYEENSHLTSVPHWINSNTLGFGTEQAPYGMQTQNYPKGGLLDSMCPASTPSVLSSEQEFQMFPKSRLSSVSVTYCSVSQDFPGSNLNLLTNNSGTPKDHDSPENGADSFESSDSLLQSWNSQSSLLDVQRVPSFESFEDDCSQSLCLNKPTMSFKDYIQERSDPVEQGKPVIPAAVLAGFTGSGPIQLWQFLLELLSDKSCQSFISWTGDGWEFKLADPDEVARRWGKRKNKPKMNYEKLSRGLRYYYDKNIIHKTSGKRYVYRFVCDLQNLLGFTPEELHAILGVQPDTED
Summary of the method: as §1

[14] = molecular target: T9, SPDEF (Homo sapiens, UniProt O95238 1-335); conditions: protein: recombinant; tags: N-terminal GST; dsDNA, one strand shown
T9 sequence: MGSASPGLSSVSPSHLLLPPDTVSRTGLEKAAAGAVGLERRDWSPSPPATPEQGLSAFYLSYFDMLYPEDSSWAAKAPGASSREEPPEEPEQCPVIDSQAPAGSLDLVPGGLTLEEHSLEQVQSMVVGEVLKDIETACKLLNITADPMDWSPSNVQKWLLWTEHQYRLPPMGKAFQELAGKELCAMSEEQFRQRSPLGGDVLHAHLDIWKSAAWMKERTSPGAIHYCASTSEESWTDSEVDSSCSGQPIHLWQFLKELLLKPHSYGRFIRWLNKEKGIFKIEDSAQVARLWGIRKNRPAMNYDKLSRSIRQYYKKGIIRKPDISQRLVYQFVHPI
Summary of the method: as §1

[15] = molecular target: T10, ETV7 (Homo sapiens, UniProt Q9Y603 1-341); conditions: protein: recombinant; tags: N-terminal GST; dsDNA, one strand shown
T10 sequence: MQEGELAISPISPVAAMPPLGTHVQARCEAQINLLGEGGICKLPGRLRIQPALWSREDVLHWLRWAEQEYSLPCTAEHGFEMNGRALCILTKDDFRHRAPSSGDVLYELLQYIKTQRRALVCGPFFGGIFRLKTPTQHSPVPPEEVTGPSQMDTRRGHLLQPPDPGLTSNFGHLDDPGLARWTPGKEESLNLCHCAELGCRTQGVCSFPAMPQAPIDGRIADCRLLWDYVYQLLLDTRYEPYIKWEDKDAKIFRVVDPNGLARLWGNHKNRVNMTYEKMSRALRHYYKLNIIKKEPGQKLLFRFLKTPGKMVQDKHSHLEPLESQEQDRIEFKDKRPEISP
Summary of the method: as §1

[16] = molecular target: T11, ELF5 (Homo sapiens, UniProt Q9UKW6-2 1-255); conditions: protein: recombinant; tags: N-terminal GST; dsDNA, one strand shown
T11 sequence: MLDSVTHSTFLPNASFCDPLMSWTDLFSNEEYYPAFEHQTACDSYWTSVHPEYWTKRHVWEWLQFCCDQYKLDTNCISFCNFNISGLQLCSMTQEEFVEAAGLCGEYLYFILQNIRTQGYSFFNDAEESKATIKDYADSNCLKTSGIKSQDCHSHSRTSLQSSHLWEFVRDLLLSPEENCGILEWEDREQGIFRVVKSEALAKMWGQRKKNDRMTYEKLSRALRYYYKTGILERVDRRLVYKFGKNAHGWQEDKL
Summary of the method: as §1

[17] = molecular target: T12, ETV3 (Homo sapiens, UniProt P41162-2 1-143); conditions: protein: recombinant; tags: N-terminal GST; dsDNA, one strand shown
T12 sequence: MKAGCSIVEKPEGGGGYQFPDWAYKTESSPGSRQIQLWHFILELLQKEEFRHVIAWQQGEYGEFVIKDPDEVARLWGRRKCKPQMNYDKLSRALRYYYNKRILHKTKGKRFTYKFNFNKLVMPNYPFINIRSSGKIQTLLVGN
Summary of the method: as §1

[18] = molecular target: ETV6 (Homo sapiens, UniProt P41212 1-452); conditions: protein: recombinant; tags: N-terminal GST; dsDNA, one strand shown
Summary of the method: as §1

Chain of ETV1 (P50549 whole entry): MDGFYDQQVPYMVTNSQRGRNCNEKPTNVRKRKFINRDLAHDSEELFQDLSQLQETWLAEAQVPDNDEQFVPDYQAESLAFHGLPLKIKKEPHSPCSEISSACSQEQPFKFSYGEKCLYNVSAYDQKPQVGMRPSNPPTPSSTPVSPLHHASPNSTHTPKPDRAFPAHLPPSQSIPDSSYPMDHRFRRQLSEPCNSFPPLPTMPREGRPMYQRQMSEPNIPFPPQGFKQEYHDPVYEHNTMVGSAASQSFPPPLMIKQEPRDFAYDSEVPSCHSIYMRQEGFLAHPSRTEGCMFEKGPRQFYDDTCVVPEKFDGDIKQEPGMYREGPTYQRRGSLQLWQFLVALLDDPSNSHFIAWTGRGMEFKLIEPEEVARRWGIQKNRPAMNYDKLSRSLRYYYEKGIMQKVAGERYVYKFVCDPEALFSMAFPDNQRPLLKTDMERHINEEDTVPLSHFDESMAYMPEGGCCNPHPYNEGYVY
Chain of ELF4 (Q99607 whole entry): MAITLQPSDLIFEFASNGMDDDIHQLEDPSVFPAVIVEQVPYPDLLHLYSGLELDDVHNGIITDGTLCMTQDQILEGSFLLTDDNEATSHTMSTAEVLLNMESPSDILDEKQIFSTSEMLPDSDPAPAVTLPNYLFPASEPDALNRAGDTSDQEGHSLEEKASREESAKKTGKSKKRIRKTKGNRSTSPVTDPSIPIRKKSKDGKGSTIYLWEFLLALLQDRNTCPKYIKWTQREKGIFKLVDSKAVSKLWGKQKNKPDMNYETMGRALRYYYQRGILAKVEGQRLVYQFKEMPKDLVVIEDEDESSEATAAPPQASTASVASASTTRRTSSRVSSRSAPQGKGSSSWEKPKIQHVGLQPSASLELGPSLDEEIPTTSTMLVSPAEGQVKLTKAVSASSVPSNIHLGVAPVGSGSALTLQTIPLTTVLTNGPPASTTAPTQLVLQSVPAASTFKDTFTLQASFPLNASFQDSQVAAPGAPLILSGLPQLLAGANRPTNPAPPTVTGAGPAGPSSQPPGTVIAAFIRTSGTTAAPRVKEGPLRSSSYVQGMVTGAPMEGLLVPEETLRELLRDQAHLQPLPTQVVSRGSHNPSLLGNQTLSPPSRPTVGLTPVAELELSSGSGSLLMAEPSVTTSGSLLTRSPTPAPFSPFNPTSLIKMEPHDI
Chain of ETV5 (P41161 whole entry): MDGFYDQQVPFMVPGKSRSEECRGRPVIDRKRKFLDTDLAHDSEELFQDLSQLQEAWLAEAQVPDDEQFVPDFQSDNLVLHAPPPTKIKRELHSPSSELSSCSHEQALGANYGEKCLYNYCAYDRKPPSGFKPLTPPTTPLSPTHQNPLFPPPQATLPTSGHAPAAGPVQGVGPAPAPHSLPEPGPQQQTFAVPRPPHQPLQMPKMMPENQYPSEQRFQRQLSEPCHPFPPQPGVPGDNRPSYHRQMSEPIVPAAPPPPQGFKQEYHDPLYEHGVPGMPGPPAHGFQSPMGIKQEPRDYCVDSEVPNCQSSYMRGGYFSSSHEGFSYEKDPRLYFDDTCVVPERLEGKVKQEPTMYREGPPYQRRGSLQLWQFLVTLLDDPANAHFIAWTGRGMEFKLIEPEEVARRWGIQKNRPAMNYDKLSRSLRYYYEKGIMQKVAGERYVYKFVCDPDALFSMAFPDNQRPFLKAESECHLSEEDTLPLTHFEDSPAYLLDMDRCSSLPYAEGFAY
Chain of CRX (O43186 whole entry): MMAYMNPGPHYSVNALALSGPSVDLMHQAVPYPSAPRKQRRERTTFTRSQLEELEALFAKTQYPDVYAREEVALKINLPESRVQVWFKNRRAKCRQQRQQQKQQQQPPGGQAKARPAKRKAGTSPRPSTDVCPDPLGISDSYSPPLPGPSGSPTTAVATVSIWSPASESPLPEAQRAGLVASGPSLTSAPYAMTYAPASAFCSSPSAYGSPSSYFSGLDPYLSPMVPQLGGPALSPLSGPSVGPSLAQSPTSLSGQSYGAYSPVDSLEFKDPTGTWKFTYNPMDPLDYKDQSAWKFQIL
Chain of HSF1 (Q00613 whole entry): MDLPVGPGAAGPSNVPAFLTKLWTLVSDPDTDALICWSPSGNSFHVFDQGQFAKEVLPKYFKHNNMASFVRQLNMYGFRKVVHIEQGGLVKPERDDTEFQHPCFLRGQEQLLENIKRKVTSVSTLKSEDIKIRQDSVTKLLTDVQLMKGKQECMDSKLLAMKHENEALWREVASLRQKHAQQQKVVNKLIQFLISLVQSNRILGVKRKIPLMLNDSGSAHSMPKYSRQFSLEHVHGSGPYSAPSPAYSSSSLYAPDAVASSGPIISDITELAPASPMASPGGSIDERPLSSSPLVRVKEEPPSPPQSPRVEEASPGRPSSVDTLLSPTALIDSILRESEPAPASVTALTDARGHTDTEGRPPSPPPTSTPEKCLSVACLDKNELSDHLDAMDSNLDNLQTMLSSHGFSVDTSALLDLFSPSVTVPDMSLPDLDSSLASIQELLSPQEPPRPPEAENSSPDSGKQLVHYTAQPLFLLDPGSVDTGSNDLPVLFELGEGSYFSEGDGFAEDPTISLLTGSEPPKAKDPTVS
Chain of ETV6 (P41212 whole entry): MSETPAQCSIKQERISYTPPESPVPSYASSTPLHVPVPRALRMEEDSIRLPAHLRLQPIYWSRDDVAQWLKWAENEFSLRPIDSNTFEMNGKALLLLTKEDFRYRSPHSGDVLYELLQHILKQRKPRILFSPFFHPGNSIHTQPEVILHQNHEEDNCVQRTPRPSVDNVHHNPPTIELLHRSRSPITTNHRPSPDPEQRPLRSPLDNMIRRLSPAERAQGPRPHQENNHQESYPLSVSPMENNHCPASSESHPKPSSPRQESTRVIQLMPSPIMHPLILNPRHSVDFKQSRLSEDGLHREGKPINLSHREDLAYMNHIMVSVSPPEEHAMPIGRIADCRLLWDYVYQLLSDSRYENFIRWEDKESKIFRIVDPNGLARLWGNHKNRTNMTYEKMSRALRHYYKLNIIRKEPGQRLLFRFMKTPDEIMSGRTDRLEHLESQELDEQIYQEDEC

## TCATCT
[1]
  binding signal: 1.08 fold enrichment (6-mer frequency, TF over GST control)
[2]
  binding signal: 1.19 fold enrichment (6-mer frequency, TF over GST control)
[3]
  binding signal: 1.44 fold enrichment (6-mer frequency, TF over GST control)
[4]
  binding signal: 1.32 fold enrichment (6-mer frequency, TF over GST control)
[5]
  binding signal: 1.18 fold enrichment (6-mer frequency, TF over GST control)
[6]
  binding signal: 1.59 fold enrichment (6-mer frequency, TF over GST control)
[7]
  binding signal: 1.38 fold enrichment (6-mer frequency, TF over GST control)
[8]
  binding signal: 1.37 fold enrichment (6-mer frequency, TF over GST control)
[9]
  binding signal: 1.5 fold enrichment (6-mer frequency, TF over GST control)
[10]
  binding signal: 1.15 fold enrichment (6-mer frequency, TF over GST control)
[11]
  binding signal: 1.21 fold enrichment (6-mer frequency, TF over GST control)
[12]
  binding signal: 1.22 fold enrichment (6-mer frequency, TF over GST control)
[13]
  binding signal: 1.2 fold enrichment (6-mer frequency, TF over GST control)
[14]
  binding signal: 1.07 fold enrichment (6-mer frequency, TF over GST control)
[15]
  binding signal: 1.14 fold enrichment (6-mer frequency, TF over GST control)
[16]
  binding signal: 1.17 fold enrichment (6-mer frequency, TF over GST control)
[17]
  binding signal: 1.19 fold enrichment (6-mer frequency, TF over GST control)
[18]
  binding signal: 1.22 fold enrichment (6-mer frequency, TF over GST control)
